According to PubChem BioAssay:
Activity calls are given as the source filed them.

Assays:
[1] = system: Plasmodium falciparum Sir2 (PF13_0152, Sir2A); assay: pfSir2 binders on small-molecule microarrays, primary screen, biochemical, small-molecule microarray, 635 nm fluorescence (AID 1098); conditions: small-molecule microarray binding, fluorescence 635 nm; higher = more signal;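 further: score merges spot fluorescence intensity with its signal-to-noise ratio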
[2] = small-molecule microarray binders of probe aDKK1, primary screen, biochemical, biotinylated probe, 635/667 nm fluorescence (AID 1099); conditions: higher = more signal;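 further: score merges 667nm spot fluorescence with signal to noise across triplicate slides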
[3] = small-molecule microarray binders of probe aCHRDL2, primary screen, biochemical, biotinylated probe, 635/667 nm fluorescence (AID 1100); conditions: higher = more signal
[4] = splicing luciferase reporter signal modulators, primary screen, spliceosome inhibition project, cell-based, HEK293, splice +/- reporter (AID 1101); conditions: luminescence, 24 h, higher = more signal, called active from +8 up or from −8 down;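 further: HEK293 cells carrying a splicing-competent luciferase reporter gene; test concentration not given here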
[5] = biological target: Fibroblast growth factor 10 (Homo sapiens) (UniProt O15520); assay: FGF10 binders on small-molecule microarrays, primary screen, biochemical, small-molecule microarray, 635 nm fluorescence (AID 1102); conditions: FGF10 binding, fluorescence 635 nm, higher = more signal
Fibroblast growth factor 10 (Homo sapiens), sequence (O15520 whole entry, looked up): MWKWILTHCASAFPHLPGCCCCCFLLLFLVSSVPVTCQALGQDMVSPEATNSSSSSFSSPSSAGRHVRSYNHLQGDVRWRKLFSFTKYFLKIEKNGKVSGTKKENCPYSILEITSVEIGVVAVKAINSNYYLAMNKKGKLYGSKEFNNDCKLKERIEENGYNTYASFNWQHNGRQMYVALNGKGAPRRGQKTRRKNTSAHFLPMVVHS

[6] = system: glycogen synthase kinase-3 (GSK3A per assay name; protocol says GSK3B); assay: GSK3 binders on small-molecule microarrays, primary screen, biochemical, small-molecule microarray, 635 nm fluorescence, GSK3A (AID 1103); conditions: small-molecule microarray binding, fluorescence 635 nm; higher = more signal; further: the record names both GSK3A and GSK3B
[7] = biological target: Epidermal growth factor receptor (Homo sapiens) (UniProt P00533); assay: EGFR binders on small-molecule microarrays, primary screen, biochemical, small-molecule microarray, 635 nm fluorescence (AID 1104); conditions: EGFR binding, higher = more signal;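 further: score merges 667 nm emission intensity with spot signal to noise over triplicate slides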
Epidermal growth factor receptor (Homo sapiens), sequence (P00533 whole entry, looked up): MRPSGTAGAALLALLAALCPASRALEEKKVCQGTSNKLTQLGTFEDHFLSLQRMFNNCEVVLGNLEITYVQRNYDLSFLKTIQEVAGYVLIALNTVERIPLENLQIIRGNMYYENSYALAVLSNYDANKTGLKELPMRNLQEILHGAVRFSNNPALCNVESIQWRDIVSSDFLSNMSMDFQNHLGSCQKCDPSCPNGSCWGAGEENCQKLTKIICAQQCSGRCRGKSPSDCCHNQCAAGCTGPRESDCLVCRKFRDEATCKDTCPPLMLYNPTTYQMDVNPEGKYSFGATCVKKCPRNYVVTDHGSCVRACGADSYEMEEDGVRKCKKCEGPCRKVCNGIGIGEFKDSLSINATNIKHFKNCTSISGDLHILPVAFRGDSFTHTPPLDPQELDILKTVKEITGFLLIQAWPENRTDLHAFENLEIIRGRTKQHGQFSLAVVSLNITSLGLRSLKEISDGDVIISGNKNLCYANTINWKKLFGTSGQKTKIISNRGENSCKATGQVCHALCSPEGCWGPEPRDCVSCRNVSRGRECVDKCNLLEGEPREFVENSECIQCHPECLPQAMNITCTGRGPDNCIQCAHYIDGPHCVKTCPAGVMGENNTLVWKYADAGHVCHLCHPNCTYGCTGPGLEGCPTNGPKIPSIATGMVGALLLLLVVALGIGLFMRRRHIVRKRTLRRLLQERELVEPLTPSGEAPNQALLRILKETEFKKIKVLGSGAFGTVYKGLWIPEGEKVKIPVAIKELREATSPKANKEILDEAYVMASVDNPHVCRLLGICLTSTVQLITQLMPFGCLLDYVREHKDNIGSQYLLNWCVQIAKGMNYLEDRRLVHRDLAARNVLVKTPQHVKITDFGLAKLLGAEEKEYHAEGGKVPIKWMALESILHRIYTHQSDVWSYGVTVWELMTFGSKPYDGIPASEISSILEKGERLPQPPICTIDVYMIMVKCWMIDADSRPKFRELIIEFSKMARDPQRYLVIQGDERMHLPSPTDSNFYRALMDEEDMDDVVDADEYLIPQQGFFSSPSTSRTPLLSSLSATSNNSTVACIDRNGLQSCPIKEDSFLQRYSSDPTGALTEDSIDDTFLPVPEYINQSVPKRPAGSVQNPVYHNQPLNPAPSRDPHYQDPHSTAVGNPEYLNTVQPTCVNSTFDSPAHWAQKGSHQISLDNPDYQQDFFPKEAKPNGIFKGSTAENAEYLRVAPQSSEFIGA

[8] = biological target: Follistatin-related protein 3 (Homo sapiens) (UniProt O95633); assay: FSTL3 binders on small-molecule microarrays, primary screen, biochemical, small-molecule microarray, 635 nm fluorescence (AID 1105); conditions: FSTL3 binding, higher = more signal;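 further: score merges emission near 667 nm and signal to noise per printed spot across three slides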
Follistatin-related protein 3 (Homo sapiens), sequence (O95633 whole entry, looked up): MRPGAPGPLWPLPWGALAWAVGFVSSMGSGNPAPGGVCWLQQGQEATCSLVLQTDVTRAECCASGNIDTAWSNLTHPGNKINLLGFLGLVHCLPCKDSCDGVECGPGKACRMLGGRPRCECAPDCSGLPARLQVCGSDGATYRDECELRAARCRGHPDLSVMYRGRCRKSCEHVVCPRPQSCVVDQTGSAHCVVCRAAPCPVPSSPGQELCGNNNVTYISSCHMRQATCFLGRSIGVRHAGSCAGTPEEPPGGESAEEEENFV

[9] = biological target: Dickkopf-related protein 1 (Homo sapiens) (UniProt O94907); assay: DKK1 binders on small-molecule microarrays, primary screen, biochemical, small-molecule microarray, 635 nm fluorescence scan (AID 1106); conditions: DKK1 binding, higher = more signal;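 further: score merges emission near 667 nm with signal to noise over three replicate slides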
Dickkopf-related protein 1 (Homo sapiens), sequence (O94907 whole entry, looked up): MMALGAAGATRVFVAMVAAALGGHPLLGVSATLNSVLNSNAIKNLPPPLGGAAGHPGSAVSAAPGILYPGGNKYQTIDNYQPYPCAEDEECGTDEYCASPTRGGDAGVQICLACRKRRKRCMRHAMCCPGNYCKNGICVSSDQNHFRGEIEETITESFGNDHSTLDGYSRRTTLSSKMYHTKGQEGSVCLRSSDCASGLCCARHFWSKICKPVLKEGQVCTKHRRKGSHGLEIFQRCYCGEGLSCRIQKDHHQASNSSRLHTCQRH

[10] = system: Inhibin beta A chain (activin A); assay: INHBA (activin A) binders on microarrays, primary screen, biochemical, small-molecule microarray, 635 nm fluorescence scan (AID 1107); conditions: small-molecule microarray binding, higher = more signal;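 further: mouse activin A protein probed at 4.33 µg/mL on printed slides; score merges bound-protein fluorescence near 667 nm with spot signal-to-noise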
[11] = system: Human papillomavirus type 1a protein E7 (residues 44-93); assay: HPV1a E7 fragment binders on microarrays, primary screen, biochemical, small-molecule microarray, residues 44-93, 635 nm fluorescence (AID 1108); conditions: small-molecule microarray binding, fluorescence 635 nm; higher = more signal;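 further: E7 fragment applied at 1 µg/mL in TBST for 1 h at 4 C; score combines spot fluorescence with its signal to noise ratio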
[12] = modulators of HCV replicon luciferase signal, primary screen, HCV replication inhibitor project, Huh7 cells, luciferase reporter (AID 1109); conditions: 48 h, higher = more signal;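 further: huh7 hepatoma cells harbouring a luciferase neomycin HCV replicon reporter; luciferase luminescence as measure of HCV replicon replication; test concentration not given here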
[13] = biological target: Left-right determination factor 2 (Homo sapiens) (UniProt O00292); assay: LEFTY2 binders on small-molecule microarrays, primary screen, biochemical, small-molecule microarray, 635 nm fluorescence scan (AID 1110); conditions: LEFTY2 binding, higher = more signal
Left-right determination factor 2 (Homo sapiens), sequence (O00292 whole entry, looked up): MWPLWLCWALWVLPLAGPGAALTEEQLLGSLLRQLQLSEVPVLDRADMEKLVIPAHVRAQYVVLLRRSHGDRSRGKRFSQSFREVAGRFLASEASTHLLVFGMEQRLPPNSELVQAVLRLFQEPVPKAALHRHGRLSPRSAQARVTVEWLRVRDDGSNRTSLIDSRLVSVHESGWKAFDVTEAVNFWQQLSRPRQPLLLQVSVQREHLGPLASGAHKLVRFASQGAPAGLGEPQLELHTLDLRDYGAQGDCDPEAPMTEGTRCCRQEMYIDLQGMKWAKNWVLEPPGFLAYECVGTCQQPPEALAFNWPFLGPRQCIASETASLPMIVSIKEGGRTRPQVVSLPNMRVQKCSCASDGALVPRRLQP

[14] = biological target: Calmodulin-1 (Homo sapiens) (UniProt P0DP23); assay: CALM1 binders on microarrays, EGTA buffer, profiling panel, biochemical, small-molecule microarray, Cy5-labelled CALM1 (AID 1111); conditions: Cy5-CALM1 binding fluorescence, higher = more signal;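 further: labelled calmodulin applied in Tris saline Tween buffer holding calcium plus EGTA and DTT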
[15] = biological target: Calmodulin-1 (Homo sapiens) (UniProt P0DP23); assay: calcium-bound CALM1 binders on microarrays, profiling panel, artefact control for SMM control-protein annotation, biochemical, small-molecule microarray, Cy5-labelled CALM1, plus calcium (AID 1112); conditions: Cy5-CALM1 binding fluorescence, higher = more signal;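 further: score merges spot fluorescence with signal to noise from triplicate slides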
[16] = small-molecule microarray binders of probe aWnt5a, primary screen, biochemical, biotinylated probe, 635/667 nm fluorescence (AID 1113); conditions: higher = more signal;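 further: score merges 667 nm fluorescence intensity with signal-to-noise per printed feature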
[17] = small-molecule microarray binders of probe aShh, primary screen, biochemical, biotinylated probe, 635/667 nm fluorescence (AID 1114); conditions: higher = more signal;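 further: probe is biotin-labelled aShh protein from a stem cell growth factor screen; measures binding of labelled protein to compounds printed on the slide; score merges feature fluorescence at 667 nm with signal-to-noise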
[18] = small-molecule microarray binders of probe aNog, primary screen, biochemical, biotinylated probe, 635/667 nm fluorescence (AID 1115); conditions: higher = more signal;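 further: probe is biotinylated aNog protein used at 0.15 µg/mL for 1 h at 4 C; z-score combines 667 nm fluorescence of each spot with its signal to noise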
[19] = biological target: Torsin-1A-interacting protein 1 (Homo sapiens) (UniProt Q5JTV8); assay: LAP1 binders from COS7 cell lysate, primary screen, small-molecule microarray, 635/667 nm fluorescence (AID 1116); conditions: COS7-hLAP1 lysate binding, 635 nm fluorescence, higher = more signal
Torsin-1A-interacting protein 1 (Homo sapiens), sequence (Q5JTV8 whole entry, looked up): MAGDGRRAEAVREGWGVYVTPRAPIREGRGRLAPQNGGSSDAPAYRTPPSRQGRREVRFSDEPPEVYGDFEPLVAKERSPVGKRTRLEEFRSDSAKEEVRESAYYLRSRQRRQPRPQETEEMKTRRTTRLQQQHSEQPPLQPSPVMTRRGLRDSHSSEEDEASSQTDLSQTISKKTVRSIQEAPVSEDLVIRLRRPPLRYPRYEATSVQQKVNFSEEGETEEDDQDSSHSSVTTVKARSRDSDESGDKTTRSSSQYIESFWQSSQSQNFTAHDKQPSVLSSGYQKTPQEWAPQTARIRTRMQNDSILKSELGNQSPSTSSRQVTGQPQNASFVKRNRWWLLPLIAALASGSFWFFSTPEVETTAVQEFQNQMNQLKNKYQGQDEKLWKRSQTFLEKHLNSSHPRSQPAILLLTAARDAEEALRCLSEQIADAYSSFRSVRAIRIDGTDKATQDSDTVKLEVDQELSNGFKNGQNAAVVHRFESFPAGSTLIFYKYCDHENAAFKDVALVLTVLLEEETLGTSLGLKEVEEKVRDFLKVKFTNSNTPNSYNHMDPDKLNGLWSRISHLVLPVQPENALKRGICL

[20] = biological target: Alpha-bungarotoxin (Bungarus multicinctus) (UniProt P60615); assay: alpha-bungarotoxin binders on microarray, profiling panel, artefact control for SMM control protein annotation, biochemical, small-molecule microarray, Alexa647 label, 635/667 nm fluorescence (AID 1117); conditions: alpha-BTX-A647 binding fluorescence, higher = more signal
Alpha-bungarotoxin (Bungarus multicinctus), sequence (P60615 whole entry, looked up): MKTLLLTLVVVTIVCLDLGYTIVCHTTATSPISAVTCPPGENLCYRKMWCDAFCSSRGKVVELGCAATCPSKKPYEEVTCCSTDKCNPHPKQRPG

Compound | composite z-score [1] | composite z-score [2] | composite z-score [3] | z-score [4] | composite z-score [5] | composite z-score [6] | composite z-score [7] | composite z-score [8] | composite z-score [9] | composite z-score [10] | composite z-score [11] | z-score [12] | composite z-score [13] | composite z-score [14] | composite z-score [15] | composite z-score [16] | composite z-score [17] | composite z-score [18] | composite z-score [19] | composite z-score [20]
COCCOC(=O)N1C(=O)[C@@]2(c3cc(C#CCCO)ccc31)[C@H](C(N)=O)[C@H]1C(=O)O[C@H](c3ccccc3)[C@H](c3ccccc3)N1[C@@H]2c1ccc(OCCO)cc1 | 1.44 | 0.209 | 0.415 | 0.475 (inactive) | 1.25 | 1.23 | 0.808 | 1.14 | 0.616 | 0.914 | 1.28 | -1.14 | 0.957 | 1.1 | -0.351 | -0.0303 | 0.0253 | -0.371 | 1.46 | 0.787
[N-]=[N+]=NCc1ccccc1C[C@@]1(C(=O)N2CCCCC2)N=C(c2ccc(OCCCO)cc2)O[C@@H]1c1ccccc1CN=[N+]=[N-] | 0.649 | 0.453 | 1.07 | -0.4 (inactive) | 0.375 | 0.962 | -0.0197 | -0.0105 | 0.287 | 0.964 | 0.905 | -2.73 | -0.133 | 2.02 | 1.37 | -0.101 | -0.0626 | 1.31 | 1.01 | 1.5
CC(C)C(=C=CC[C@@H](O)c1cccc(OCCO)c1)C[C@@H](O)c1ccccn1 | 0.862 | -0.261 | -0.315 | 0.111 (inactive) | 0.285 | -0.366 | -0.604 | 0.0146 | 0.0852 | 0.139 | 0.0406 | -0.658 | -0.315 | -0.303 | -0.207 | -0.152 | -0.154 | -0.104 | 1.63 | -0.142
CC(C)(C)OC(=O)CC[C@]12N=C(c3ccc(OCCCO)cc3)O[C@H]1c1ccccc1N(Cc1ccccc1)C2=O | 0.907 | 0.492 | 0.462 | -0.601 (inactive) | 1.18 | 1.26 | -0.0167 | 0.483 | 0.168 | 0.777 | 0.552 | -2.09 | 0.27 | 0.42 | 0.348 | -0.0765 | -0.0969 | 0.963 | 1.36 | 1.28
C=C/C=C/[C@@H]1C(=C)CN([C@@H](Cc2ccccc2)C(=O)OC)[C@H]1[C@@H](O)Cc1ccccc1 | 0.742 | -0.369 | -0.186 | 0.844 (inactive) | 0.716 | 0.754 | -0.08 | 0.509 | 0.473 | 1.2 | 1.17 | -0.622 | 0.201 | 0.241 | -0.547 | -0.107 | -0.138 | 0.0924 | 0.309 | 0.325
O=C(O)[C@H]1C[C@H]2C(=O)N[C@@H](Cc3ccccc3)C(=O)N2[C@H]1c1cccc(OCCO)c1 | 0.348 | 0.507 | 0.198 | -0.129 (inactive) | 0.986 | 0.874 | 0.391 | 1.2 | 1.17 | 0.206 | 0.0635 | 4.5 | 0.978 | -0.309 | -0.411 | 0.0079 | -0.214 | 0.185 | 0.543 | 0.366
C=C(C(=O)CC[C@@H](OC(=O)c1ccccc1-c1ccccc1C(=O)O)c1ccccc1OCCO)C(C)C | 1.07 | -0.232 | -0.463 | 1.58 (inactive) | 1.53 | 0.645 | 0.354 | 1.38 | 0.73 | 1.26 | 1.38 | -2.63 | 0.355 | 0.0583 | -0.7 | -0.0405 | 0.232 | -0.409 | 0.202 | 1.05
[N-]=[N+]=NCc1ccccc1[C@H]1OC(c2ccc(OCCCO)cc2)=N[C@@]1(CCS(=O)(=O)c1ccccc1)C(=O)NCc1ccccc1 | 1.26 | 1.65 | 0.743 | 0.118 (inactive) | 1.06 | 1.29 | 0.333 | 0.819 | -0.0778 | 0.447 | 1.4 | -2.04 | 0.115 | 1.65 | 0.84 | 0.0253 | 0.14 | 0.543 | 0.804 | 2.15
CN1C(=O)C2C=CC(C(O)c3ccc(I)cc3)N(Nc3ccccc3)C2C1=O (stereo not given) | 1.23 | 0.158 | 0.926 | 0.623 (inactive) | 1.16 | 0.995 | 0.271 | 1.31 | -0.158 | 0.966 | 1.33 | 0.132 | 0.136 | 1.63 | 0.544 | 0.172 | 0.36 | 0.551 | 0.0151 | 1.26
C=CCC(OC(C)=O)[C@@H]1[C@@H](N(Cc2cc3ccccc3o2)C(=O)c2ccc(-c3ccccc3)cc2)c2cc(OCCCO)ccc2N1C(=O)Cc1ccc(OC)cc1 (stereo not given in full) | 0.104 | -0.102 | 0.0935 | -0.762 (inactive) | 0.247 | -0.744 | 0.0306 | 0.307 | 0.063 | 0.774 | -0.401 | -1.46 | 0.0189 | -0.184 | 0.464 | -0.0758 | -0.335 | -0.216 | -0.195 | -0.17
COC(=O)[C@@]1(Cc2ccccc2CN=[N+]=[N-])N=C(c2ccc(OCCCO)cc2)O[C@H]1c1ccccc1CN=[N+]=[N-] | 1.32 | -0.0486 | 1.02 | -1.34 (inactive) | -0.304 | -0.568 | -1.48 | -0.774 | -1.02 | -0.0879 | 0.445 | -2.92 | -2.01 | 0.0829 | 0.526 | 0.0733 | -0.156 | 0.96 | 1.1 | 0.0937
